Reference: PubChem BioAssay (NCI)
The panel holds about 83,000 compounds, 20% with a hit somewhere; the sample as a whole holds those more often.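 Testing used 96-well plates and a 48-hour single-concentration exposure. Example: -40 means 40% of the starting cells died.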 Calls of active or inactive are those of the source. Rule for the calls: active = growth percent below 10; inactive = the rest.

Tested on: HL-60(TB) leukemia
Test: NCI-60 one-dose screen, 48 h (100 = growth as untreated, 0 = no growth, -100 = all killed)
Conditions: 10 µM unless noted

Q: `CCNCCCn1c2c(c3ccc(Cl)cc3c1=O)C(=O)c1cc(OC)cnc1-2` was tested. Which growth did it give?
A: -42.9% (active)

Q: How did the growth turn out when `NC(=S)Nc1cccc(O)c1` was run?
A: 98.6% (inactive)

Q: For `O=C(/C=C\c1ccc(O)c(O)c1)c1ccccc1O`, which growth is on record?
A: 11.6% (inactive)

Q: With `C[C@@H]1CC[C@@]2(OC1)O[C@H]1C[C@H]3[C@@H]4CC=C5C[C@@H](O[C@@H]6O[C@H](CO)[C@@H](O[C@@H]7O[C@@H](CO)[C@H](O)[C@H]7O)[C@H](O)[C@H]6O[C@@H]6O[C@@H](C)[C@H](O)[C@@H](O)[C@H]6O)CC[C@]5(C)[C@H]4CC[C@]3(C)[C@H]1[C@@H]2C` as the molecule, how does the growth read?
A: -84.1% (active)

Q: Which growth does the source give for `COC(=O)c1nc(-c2ccc(C)cc2)oc1Sc1ccc(C)cc1` here?
A: 91.4% (inactive)

Q: Which growth does the source give for `COc1ccc2c(c1)OC(N)=C(C#N)C2c1cc(OC)c(OC)c(OC)c1` (configuration not stated) here?
A: -30.4% (active)

Q: Which growth does the source give for `CC1=CC(C)=Nc2ccc(Cl)cc2N1` here?
A: 101% (inactive)

Q: For `Cc1ccc(C2=NNC(c3sc(Cl)nc3Cl)C2)cc1` (configuration not stated), which growth is on record?
A: 92.7% (inactive)

Q: For `Cc1ccc(Sc2ccccc2N)cc1`, which growth is on record?
A: 115% (inactive)

Q: With `CSc1nn2c(-c3cc4cc(Br)ccc4oc3=O)ccnc2c1C#N` as the molecule, how does the growth read?
A: 102% (inactive)

Q: With `OC[C@H]1OC([S-])[C@H](O)[C@@H](O)[C@@H]1O.[Au+]` (some centres not stated) as the molecule, how does the growth read?
A: 95.1% (inactive)

Q: Which growth does the source give for `CC(=O)OCC(=O)[C@@]1(O)CC[C@H]2[C@@H]3CC(=C(Br)Br)C4=CC(=O)CC[C@]4(C)[C@H]3C(=O)C[C@@]21C` here?
A: 90.1% (inactive)

Q: How did the growth turn out when `CN1C[C@@H](c2ccc(Cl)cc2)[C@]2(NC(=S)N(c3ccccc3)C2=O)[C@@]12C(=O)NC1C=CC(Br)=C[C@H]12` (some centres not stated) was run?
A: 40.2% (inactive)

Q: How did the growth turn out when `CS(=O)(=O)Nc1cc(-c2ccc3ncc(C#N)c(Nc4ccc(F)c(Cl)c4)c3c2)cnc1Cl` was run?
A: 0.119% (active)

Q: For `COc1ccc(-c2oc(=O)ccc2-c2cc(OC)c(OC)c(OC)c2)cc1O`, which growth is on record?
A: -58.9% (active)

Q: Which growth does the source give for `CCCCC(=O)Nc1nc2ccc(SCCC)cc2s1` here?
A: 19.5% (inactive)

Q: With `CC[C@H](Nc1ncnc2nc[nH]c12)c1nc2cccc(CC(=O)c3ccc(C(=O)NO)cc3)c2c(=O)n1-c1ccccc1` as the molecule, how does the growth read?
A: 75.5% (inactive)

Q: With `O=C(NCCN1CCC(O)CC1)c1cc2c(o1)C(=O)c1ccccc1C2=O` as the molecule, how does the growth read?
A: -13.9% (active)

Q: Which growth does the source give for `Cc1nnc(N/N=C/c2ccc([N+](=O)[O-])o2)[nH]c1=O` here?
A: -34.8% (active)

Q: `CC(C)N1CCN(c2ccncc2S(=O)(=O)N2CCN(C)CC2)CC1` was tested. Which growth did it give?
A: 95.7% (inactive)

Q: `c1ccc(-c2c(-c3ccccc3)[n+](Cc3ccc4ccccc4c3)c(-c3ccc(-c4nc5ccccc5s4)cc3)n2Cc2ccc3ccccc3c2)cc1` was tested. Which growth did it give?
A: -57.2% (active)

Q: `COc1ccc(NC(N)=NCCCOc2ccc(F)cc2)cc1` was tested. Which growth did it give?
A: 87.7% (inactive)

Q: Which growth does the source give for `O=C(N/N=C(\CS(=O)(=O)c1ccccc1)c1cc2cc(Br)ccc2oc1=O)c1ccccc1` here?
A: 119% (inactive)

Q: `Cc1cccc2c(Nc3ccc(NS(C)(=O)=O)cc3)c3ccc([N+](=O)[O-])cc3nc12` was tested. Which growth did it give?
A: -27.2% (active)

Q: For `COc1ccc(C2=C(Nc3ccc(C(=O)Nc4ccccc4)cc3)C(=O)N(C)C2=O)cc1`, which growth is on record?
A: 69.9% (inactive)

Q: How did the growth turn out when `N#Cc1nc(C#N)c(Sc2ccccc2)c(Sc2ccccc2)c1Sc1ccccc1` was run?
A: -37.2% (active)

Q: How did the growth turn out when `O=C(Nc1ccncc1)C(=O)c1cn(S(=O)(=O)c2ccc(F)cc2)c2ccccc12` was run?
A: 0.498% (active)

Q: `CCC(CCC(C)C1CCC2C3CC=C4CC(O)CCC4(C)C3CCC12C)C(C)C` (configuration not stated) (tested in a mixture with another compound) was tested. Which growth did it give?
A: 82.5% (inactive)

Q: Which growth does the source give for `O=C(Nc1c2ccccc2nc2ccccc12)c1ccccc1CN1C(=O)c2ccccc2C1=O` here?
A: 38.9% (inactive)

Q: With `CC(C)NS(=O)(=O)/N=C1\NC(=O)NC1=C(Cl)Cl` as the molecule, how does the growth read?
A: 55.6% (inactive)

Q: `Cc1ccc(OCCCCCCNCCO)c(C)c1` was tested. Which growth did it give?
A: -3.98% (active)

Q: For `Nc1cc2nc3ccccc3oc-2cc1=O`, which growth is on record?
A: 16.2% (inactive)

Q: With `CCN(CC)c1ccc(C(=N)c2ccc(N(C)C)cc2)cc1` as the molecule, how does the growth read?
A: 11.1% (inactive)

Q: `CCOC(=O)Cn1c(C)c(/C=N/NC(=O)c2cc3c(ccc4ccccc43)o2)c2ccccc21` was tested. Which growth did it give?
A: 0.68% (active)

Q: With `CCN(CC)CCOc1nc2ccc(OC)cc2c2c1-c1ccc(OC)cc1C2=O` as the molecule, how does the growth read?
A: 19.2% (inactive)

Q: How did the growth turn out when `CC1(C)N=C(N)N=C(N)N1c1ccc(Cl)c(Cl)c1` was run?
A: 35.7% (inactive)

Q: `COc1ccc2nc(-c3ccc(Cl)cc3)cc(-c3nnc(SC/C(=N/O)c4ccccc4)o3)c2c1` was tested. Which growth did it give?
A: 82% (inactive)
